Screening results as filed in PubChem BioAssay.
Shown are actives, neighbours in structure and some others; about 3.7% of the full set was active somewhere.
Wnt bcat act – Wnt/beta-catenin pathway activators, primary screen, cell-based, plate reader, single point | activation, % at 9.35 µM | Wnt/beta-catenin reporter cell assay, activator | 300,000 compounds, 1.2% hits | AID 743398, 2014; in the data active = activation above about 30%, passing the limit was not always enough; inconclusive = no clear call, values can overlap the other calls;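 also: 0% = neutral control wells and 100% = positive control wells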
Ecoli rRNA inh – reduced GFP signal of wild-type E. coli, primary screen, bacterial rRNA inhibitor project, GFP/RFP fluorescence, OD600, single point; E. coli WT GFP vs humanized-ribosome RFP mutants, 24 h; active compounds read low; DMSO median 0, no signal -100; GFP signal change (wild-type ribosome), % (concentration not given with the values); 350,000 compounds, 1.6% hits;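 active = significant combined selectivity score with lowered wild-type GFP, culture density cut under 30%, mutant RFP and density less affected; inactive = any of these conditions unmet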
MLL AF4-AF9 inh – inhibitors of AF4 peptide binding to AF9, primary screen, biochemical, AlphaScreen, biotin-AF4 peptide, FLAG-AF9, single point; 350,000 compounds, 0.47% hits; AID 651704, 2012; Protein AF-9 (Homo sapiens), P42568; inhibition, % at 10 µM;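 active = every replicate reaching a set inhibition limit, whatever the replicate mean, cut at about 25% in these data; inconclusive = mean inhibition reaches that limit but some replicates miss it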;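 also: 0% = plate neutral control median and 100% = total signal loss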
Target sequence (P42568 whole entry, looked up): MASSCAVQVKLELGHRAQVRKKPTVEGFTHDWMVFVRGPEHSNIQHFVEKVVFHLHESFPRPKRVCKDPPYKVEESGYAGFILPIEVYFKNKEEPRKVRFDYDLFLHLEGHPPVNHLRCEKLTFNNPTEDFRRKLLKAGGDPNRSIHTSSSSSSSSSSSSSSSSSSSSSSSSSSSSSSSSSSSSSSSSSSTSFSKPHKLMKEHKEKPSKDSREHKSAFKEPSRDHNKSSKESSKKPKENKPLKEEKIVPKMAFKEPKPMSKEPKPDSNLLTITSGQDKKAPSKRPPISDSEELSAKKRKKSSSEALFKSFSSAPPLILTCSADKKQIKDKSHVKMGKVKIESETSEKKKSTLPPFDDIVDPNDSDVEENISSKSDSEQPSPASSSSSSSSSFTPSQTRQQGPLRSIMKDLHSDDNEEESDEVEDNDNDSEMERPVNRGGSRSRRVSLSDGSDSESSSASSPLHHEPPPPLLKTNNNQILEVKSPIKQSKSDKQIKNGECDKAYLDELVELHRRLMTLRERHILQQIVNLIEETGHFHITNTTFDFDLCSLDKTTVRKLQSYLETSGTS
esBAF inh – Bmi1 luciferase reporter increase in mESCs, primary screen, esBAF inhibitor project, mouse ES cells, Bmi1 luciferase knock-in, single point. AID 602393, 2012. 350,000 compounds, 2% hits. reporter increase, % at 12.5 µM. 24 h; 100% = twice the neutral-well signal; in the data active = activation above about 40%; inconclusive = no clear call, values can overlap the other calls;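 also: 0% = median of the plate's neutral control wells and 100% = double that signal; a rise in the Bmi1 reporter signal indicates esBAF inhibition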
MITF act – activators of MITF-driven TRPM1 promoter reporter, primary screen, cell-based, SK-MEL-5, luciferase, single point. SK-MEL-5 TRPM1-promoter luciferase, 24 h; % of positive control, neutral wells = 0. activation, % at 12.5 µM. 300,000 compounds, 0.75% hits;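 active = mean activation of at least 80% with every replicate also reaching 80%; inconclusive = mean reaches 80% but some replicate falls short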;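 also: 0% = neutral control wells and 100% = parthenolide positive control wells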
Active calls of the source: *; ? = inconclusive; . = no result given.

SMILES	Wnt bcat act	Ecoli rRNA inh	MLL AF4-AF9 inh	esBAF inh	MITF act
CN(C)c1ccc(NC(=O)/C=C/c2ccccc2Cl)cc1	42*	.	.	.	92*
Cc1cc(C)nc(OC(C(=O)O)C(OCCC(C)C)(c2ccccc2)c2ccccc2)n1 (stereo not drawn)	4	20	-2	10	-8
CO[C@H]1CN(C)C(=O)c2cc(NS(C)(=O)=O)ccc2OC[C@@H](C)N(C(=O)C2CC2)C[C@H]1C	.	3	-1	3	.
Cc1ccc(Nc2ncc3c(n2)CC(C)(C)CC3=O)cc1	-1	4	-1	.	91*
C(=N\Nc1ccc2nncn2n1)/c1ccccn1	-6	-34*	-2	.	.
O=C(Nc1ccccc1F)c1ccc2sc([C@H]3C[C@H](O)[C@@H](CO)O3)nc2c1	-3	8	2	55*	.
COc1ccccc1NC(=O)CN1CCC(c2nc3ccc(C)cc3[nH]2)CC1	1	-26*	-2	0	10
COc1ccccc1C(=O)NNC(=O)c1nn(Cc2ccccc2)c(=O)c2ccccc12	-4	-24*	-1	.	-12
C/C(=N\NC(=O)CSc1nc2ccccc2s1)c1cccnc1	3	-21*	-4	.	8
Cc1ccc(NCc2nc3ccccc3n2C)c(C)c1	40*	-16	14	-17	-16
CC(=O)OC1CCC2(C)C(CCC3C4CC=C(C(C)=O)C4(C)OC(=O)CC32)C1 (stereo not drawn)	-6	8	1	21	.
O=C(NCC(c1ccco1)N1CCCCC1)c1ccc(NS(=O)(=O)c2ccc(F)cc2)cc1 (stereo not drawn)	-2	-20*	2	-2	-11
COC(=O)CSc1nc2cc(C)ccc2cc1C#N	80*	.	.	31	75
Cc1nc(-c2ccc(NC(=O)CC(C)C)cc2)cs1	37*	.	.	.	92*
O=C(Nc1nnc(-c2ccco2)s1)C1CCCCC1	.	.	.	77*	72
CC(=O)c1ccc(Nc2c3c(nc4ccccc24)CCCC3)cc1	-4	-35*	-5	.	-19
O=C(NCCCNC(=O)c1ccccn1)c1ccc(F)cc1	3	-4	-1	-3	-9
O=C(Nc1nccs1)c1ccc(-c2ccc(F)c(Cl)c2)o1	11	-2	1	57*	113*
c1ccc(OCCNc2ccn3nc(-c4ccccc4)cc3n2)cc1	16	-35	-1	53*	.
Cc1noc(C)c1S(=O)(=O)Nc1ccc2c(c1)C(=O)N([C@@H](C)CO)C[C@H](C)[C@H](CN(C)Cc1ccc(C(=O)O)cc1)O2	.	9	-2	4	.
N#Cc1cccc(-c2ccc(C3[C@H]4CNC[C@@H]3N4S(=O)(=O)c3ccccc3)cc2)c1 (stereo partly drawn)	.	-3	-5	.	.
CCCCCC(=O)N/N=C/c1ccc(N(C)C)cc1	12	.	.	51*	60
COc1ccc(CN2CCC(Oc3ccc(C(=O)N4CCCCC4)cc3)CC2)cc1C	-1	0	4	1	9
CC1CCC/C(=C\Nc2ccc(O)cc2)C1=O (stereo not drawn)	.	.	.	33	.
O=C(Nc1ccc2oc(-c3ccccc3)nc2c1)c1ccccc1F	.	.	.	51*	58
SMILES	Wnt bcat act	Ecoli rRNA inh	MLL AF4-AF9 inh	esBAF inh	MITF act
Cc1ccc(S(=O)(=O)CCc2nnc(NC(=O)c3cccs3)s2)cc1	.	.	.	.	3
Cc1ccccc1/C=C/c1nc2ccccc2c(=O)[nH]1	39*	8	-1	21	40
Cc1ccc(SCc2nn(C)c(Cl)c2C=O)cc1	6	-9	0	42*	54
Cc1cccc(/C=N/NC(=O)Cc2cccs2)c1	16	-19*	0	.	.
Cc1ccc2[nH]c(=O)c(-c3nc4ccccn4c3NCc3ccco3)cc2c1	55*	.	.	29	14
Cc1nc2ccccc2nc(=O)c1NNc1ccccc1	25	-1	3	.	102*
O=C(c1ccccc1)c1ccc(Cn2cc(-c3ccccc3)nn2)cc1	3	-4	.	15	29
CCOC(=O)Nc1sc2c(c1C#N)CCC(C)C2 (stereo not drawn)	.	.	.	?	83*
C=CCNC(=S)Nc1sc2c(c1C(N)=O)CCCC2	7	-31*	3	.	.
